In PubChem BioAssay (Tox21):
Records with an inconclusive call do not appear. A call without a number means that no potency is given here. Calls of active or inactive are those of the source. The call rests on the fitted dose curve.

Experiment: cAMP Responsive Elements (CRE) small molecule agonists, cell-based qHTS assay (AID 1963590)
Details: CRE-bla HEK293T, beta-lactamase FRET ratio, 3 h; series mostly up to 92.4 µM
Description: U.S. Tox21 Program National Center for Advancing Translational Sciences [NCATS] Division of Preclinical Innovation [DPI] U.S. Environmental Protection Agency [EPA] National Institutes of Environmental Health Sciences [NIEHS] National Toxicology Program [NTP] U.S. Food and Drug Administration [FDA] Tox21 Assay Overview: CREB (cyclic-AMP Responsive Element Binding Protein) is a cellular transcription factor. It binds to certain DNA sequences called cAMP Responsive Elements (CRE) and regulates the transcription of the genes. […] This cell line can be used to find agonists/antagonists of the cyclic AMP signaling pathway. The activation of the report gene under culture conditions can be detected by fluorescence intensity. This cell line has been used to screen the Tox21 10K compound library to identify agonists that induce oxidative stress.
Tox21 Assay Protocol Summary: CRE-bla Hek 293T cells were suspended in assay medium (DMEM containing 10% dialyzed FBS, 0.1 mM NEAA, 1 mM sodium pyruvate and 25 mM HEPES) and dispensed at 2,000 cells/5 uL /well into 1536-well black wall/clear bottom plates using a Multidrop Combi (ThermoFisher Scientific, Waltham, MA) dispenser. After the assay plates were incubated at 37 C/5% CO2 for 18 hrs, 23 nL of compounds dissolved in DMSO, positive controls or DMSO only was transferred to the assay plate by a pintool workstation (Kalypsys, San Diego, CA). After the plates were incubated at 37 C/5% CO2 for 3 hrs, 1 uL of LiveBLAzer B/G FRET substrate (Invitrogen, Carlsbad, CA) was added to each well using Bioraptr Flying Reagent Dispenser (FRD, Aurora Discovery, San Diego, CA). The plates were incubated at room temperature for 2 h.

Structure (SMILES) | Potency | activation
CC(C)CCCCCOC(=O)CCS | inactive | 
CC(C)C1CCC(O)CC1 (stereo not given) | inactive | 
O=C(OC(=O)c1ccccc1)c1ccccc1 | inactive | 
CC(COC(=O)c1ccccc1)OC(=O)c1ccccc1 (stereo not given) | inactive | 
C=C(C)[C@H]1CC=C(C)CC1 | inactive | 
OCCCCCCCl | inactive | 
CC(C)OC=O | inactive | 
O=S(O)CO | inactive | 
CCOC(=O)OC(=O)OCC | inactive | 
CC(=O)CC(C)=O | inactive | 
CCOCCC(=O)OCC | inactive | 
CCCCCCC1(C)CCC(=O)O1 (stereo not given) | inactive | 
C1CCCCC1 | inactive | 
Clc1nc2ccccc2s1 | inactive | 
C=C(C)[C@@H]1CC[C@@H](C)C[C@@H]1O | inactive | 
CCCC(=O)CC | inactive | 
CCCCCCCCCCCCCCCC(=O)OC |  | -0.453% [at 19 µM] (inactive)
N#Cc1cc(NC(=O)C(=O)O)c(Cl)c(NC(=O)C(=O)O)c1 | inactive | 
CN(C)C(=O)Oc1ccc[n+](C)c1 | inactive | 
CC(=O)C(C)O (stereo not given) | inactive | 

Structure (SMILES) | Potency | activation
N[C@H](C(=O)O)c1ccc(O)cc1 |  | -0.179% [at 19 µM] (inactive)
O=C(O)CONC(=O)c1ccccc1 | inactive | 
O=P(OC(CCl)CCl)(OC(CCl)CCl)OC(CCl)CCl | inactive | 
NCCO | inactive | 
COc1cccc(OC)c1C(=O)N[C@@H]1C(=O)N2[C@@H]1SC(C)(C)[C@@H]2C(=O)O | inactive | 
CCCCCCCC/C=C\CCCCCCCC(N)=O | inactive | 
CC(=O)OCc1ccccc1 | inactive | 
CC(=O)CC/C=C(\C)CC/C=C(\C)CC/C=C(\C)CCC=C(C)C | inactive | 
O=C1OC2(c3cc(Br)c(O)c(Br)c3Oc3c2cc(Br)c(O)c3Br)c2c(Cl)c(Cl)c(Cl)c(Cl)c21 | inactive | 
CC(C)CNCC(C)C | inactive | 
CCC(N)(CO)CO | inactive | 
NC(=S)Nc1cccc2ccccc12 |  | -1.04% [at 8.39 µM] (inactive)
C=CC(C)(O)CCC=C(C)C (stereo not given) | inactive | 
COc1cc(/C=C/C(N)=O)cc(OC)c1OC | inactive | 
CN=C(NC#N)NCCSCc1nc[nH]c1C | inactive | 
CC(=O)c1ccccc1N | inactive | 
CN(C)CCCN(C)CCCN(C)C | inactive | 
CC(C)(C)C(=O)OCOC(=O)C1N2C(=O)CC2S(=O)(=O)C1(C)C (stereo not given) | inactive | 
O=Cc1ccc(Cl)c(Cl)c1 | inactive | 
O=C(O)Cc1cccc(-c2cc(CCCCCCc3ccc(O[C@H]4O[C@H](CO)[C@@H](O)[C@H](O)[C@@H]4O)c(-c4cccc(CC(=O)O)c4)c3)ccc2O[C@H]2O[C@H](CO)[C@@H](O)[C@H](O)[C@@H]2O)c1 |  | 1% [at 0.349 µM] (inactive)
